# Bioassay records as filed in PubChem.
# A selection: hits, their analogues and other compounds. The true share with any hit is near 0.34%.
# Vif-A3F inh – qHTS for Inhibitors of Vif-A3F Interactions: qHTS | actives 0.2% (n = 390,000) | HeLa A3F-eYFP + Vif (tagged APOBEC3F with the HIV-1 protein that degrades it), YFP fluorescence increase | Potency, µM (highest dose often 46.1 µM); further: nearly all actives have a fitted effect of over 65% in size
#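 Fluorescence increase (Ex 488/Em 500-530) after overnight compound treatment at 37 deg C flags inhibition of Vif-driven A3F-eYFP loss in stable HeLa A3F-eYFP/Vif cells seeded overnight beforehand.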
# Epigenetic derep – Quantitative High-Throughput Screen for Regulators of Epigenetic Control. murine LDR cells, GFP reporter derepression, 30 h. Potency, µM (top dose mostly 53.9 µM), hits mostly activators. actives 0.2% (n = 280,000). AID 1865, 2009; further: nearly all actives have a fitted effect of over 60% in size
#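 Derepression of a silenced CMV-GFP reporter in murine LDR cells is scored by enumerating GFP-positive cells with a laser-scanning microplate cytometer after 30 hours of treatment at 37 C.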
# Vif-A3G inh – qHTS for Inhibitors of Vif-A3G Interactions: qHTS; DNA dC->dU-editing enzyme APOBEC-3G (Homo sapiens), Q9HC16; HeLa A3G-eYFP + Vif (tagged APOBEC3G with the HIV-1 protein that degrades it), YFP fluorescence, overnight; Potency, µM (titrated, usually from 46.1 µM), actives largely listed as inhibitors; actives 0.076% (n = 410,000); AID 602310, 2012; further: nearly all actives have a fitted effect of over 60% in size
# Target sequence (Q9HC16 whole entry, looked up): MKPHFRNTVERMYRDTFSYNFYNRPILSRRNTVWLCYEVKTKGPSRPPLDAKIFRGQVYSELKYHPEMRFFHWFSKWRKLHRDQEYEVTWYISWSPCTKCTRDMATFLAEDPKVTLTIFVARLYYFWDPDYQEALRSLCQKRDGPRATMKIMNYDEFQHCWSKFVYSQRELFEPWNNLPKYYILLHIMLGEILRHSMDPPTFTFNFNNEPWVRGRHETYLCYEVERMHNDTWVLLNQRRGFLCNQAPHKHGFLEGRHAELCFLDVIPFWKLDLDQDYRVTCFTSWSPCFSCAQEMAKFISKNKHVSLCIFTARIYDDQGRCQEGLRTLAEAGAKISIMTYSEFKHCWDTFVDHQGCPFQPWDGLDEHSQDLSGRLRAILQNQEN
#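 HeLa cells stably expressing Vif and C-terminally eYFP-tagged A3G, seeded overnight at 37 deg C, then exposed to compound by pintool overnight at 37 deg C. Rise in yellow fluorescence (Ex 488/Em 500-530, Acumen) marks blocked Vif-driven A3G degradation.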
# A number is an active result; - = inactive; ? = inconclusive; . = not tested or not shown. The call rests on the fitted dose curve; in most records, active means well fitted curve in the direction sought with a large enough effect; inconclusive means small, poorly fitted or top-dose-only effect, or another doubt; inactive means no such curve, though single readings can be large; an effect the other way counts as inactive or inconclusive.
SMILES,Vif-A3F inh,Epigenetic derep,Vif-A3G inh
CCN(CC)c1ccc2cc(-c3nc(-c4ccc(Cl)cc4Cl)cs3)c(=O)oc2c1,7.1µM,2.8µM,-
Cc1ccc(CN2C(=O)CC(c3ccc(Cl)cc3)c3c(C)nn(-c4nc(C)cc(C)n4)c32)cc1 (stereo not given),-,-,-
CN1CCc2c(sc3c2C(=O)NC(c2ccc(-c4ccc(Cl)cc4)o2)N3)C1 (stereo not given),28µM,?,?
CC(=O)C1=C(C)NC(SCC(=O)c2ccccc2)=C(C#N)C1c1ccco1 (stereo not given),.,-,.
Cc1ccc(C)c(-c2nnc(NC(=O)c3ccc4c(c3)OCCO4)o2)c1,?,-,-
COc1ccc(C(=O)c2sc3nc(-c4ccc(C)cc4)cc(C(F)(F)F)c3c2N)cc1,1.3µM,1µM,8.9µM
Cc1cc2oc3ccc(NCCCN4CCOCC4)cc3c(=O)c2cc1C,-,.,-
CSc1nsc(/C=C/Nc2ccc(C)cc2)c1C#N,?,-,12.6µM
Cc1oc2c(c(C)cc3oc(=O)c(CC(=O)NCCc4ccccc4)c(C)c32)c1C,-,-,-
CCCCC(Sc1nc2cc3c(cc2c(=O)n1CCCC(=O)NCc1ccc(OC)cc1)OCO3)C(=O)OCC (stereo not given),-,-,?
COc1ccc(C(=O)c2sc3nc(-c4ccc(OC)cc4)ccc3c2N)cc1,?,-,-
CCN1CCN(c2c(/C=C3\SC(=S)N(Cc4ccco4)C3=O)c(C)c(C#N)c(=O)n2C)CC1,?,7.08µM,?
CCOC(=O)Cn1c(=O)n(CC2CCCO2)c2nc(-c3ccc(CC)cc3)nc(C(N)=O)c21 (stereo not given),-,-,-
CCN(CCCNC(=O)CSc1cc(=O)n(CC)c2ccccc12)c1cccc(C)c1,-,-,-
CCN(Cc1ccccc1)S(=O)(=O)c1ccc(-c2coc(C)n2)cc1,-,-,-
COc1ccc(Cl)cc1NC(=O)CSc1nc2c(oc3ccccc32)c(=O)n1Cc1ccco1,-,-,-
CN(C)c1ccc(/C=C(\C#N)C(=O)Nc2nc3c(s2)CCN(Cc2ccccc2)C3)cc1,-,7.94µM,?
CCN(c1ccccc1)S(=O)(=O)c1nnc(NC(=O)COc2ccc(OC)cc2)s1,-,?,-
O=C(c1ccc2c(c1)N(Cc1ccccc1F)C(=O)c1ccccc1S2(=O)=O)N1CCN(c2ccccn2)CC1,-,-,-
CC(C)OC(=O)CN1C(=O)S/C(=C/c2ccc(N3CCCCC3)o2)C1=O,?,11.2µM,?
O=C(CCc1nc2cccnc2n1Cc1cccs1)Nc1cccc(Cl)c1,-,-,-
C=C1C=C(C(F)F)n2ncc(C(=O)N3CCN(c4ccccn4)CC3)c2N1,.,.,-
Cc1cccc(-n2ncc(C(=O)NCc3ccco3)c2C2CCN(C(=O)OC(C)(C)C)CC2)c1,-,-,-
CCN(c1ccccc1)S(=O)(=O)c1nnc(NC(=O)COc2cccc(C)c2)s1,-,8.9µM,-
Cc1ccc(O)c(-c2n[nH]c3c2C(c2ccc(F)cc2)N(Cc2ccco2)C3=O)c1 (stereo not given),-,-,-
SMILES,Vif-A3F inh,Epigenetic derep,Vif-A3G inh
c1ccc2[nH]c(NN=C3CCCCCC3)nc2c1,22.4µM,?,-
COc1cc(/C=C2\COC/C(=C\c3ccc(O)c(OC)c3)C2=O)ccc1O,-,-,?
Cc1nn(-c2ccc3nnc(C)n3n2)c(C)c1CCC(=O)Nc1ccc(OC(F)(F)F)cc1,-,-,-
COc1ccc2c(C)c(CCC(=O)NCc3cccc(Cl)c3)c(=O)oc2c1,-,-,-
O=C(Nc1c(Cl)cccc1Cl)c1cc(-c2cccc(O)c2)on1,-,-,-
CSc1ccccc1NC(=O)COC(=O)CCC(=O)c1ccc(F)cc1,-,.,-
CCCCOc1ccc(C(=O)N(Cc2ccc(N(C)C)cc2)Cc2ccco2)cc1,.,-,.
O=C(Nc1ccc(Cl)cn1)c1cccc(S(=O)(=O)N2CCCCCC2)c1,-,.,20µM
N#C/C(=C\c1ccc(OCc2ccc(Cl)cc2Cl)cc1)c1nc2ccccc2[nH]1,?,?,-
O=c1[nH]ncc2c3ccccc3n(Cc3cccc(Cl)c3)c12,25µM,-,?
Cc1ccc(C(C)C)c(OCc2ccc(C(=O)N/N=C/c3ccc(O)c(O)c3)cc2)c1,-,-,-
CCN(c1ccccc1)S(=O)(=O)c1nnc(NC(=O)c2ccccc2)s1,-,-,-
O=C(CCn1c(=O)c2cccn2c2ccc(F)cc21)NCCc1ccccc1Cl,-,-,-
Cc1ccc2nc(/C(C#N)=C/c3ccc(-c4cccc(Cl)c4)o3)[nH]c2c1,3.16µM,?,7.94µM
COc1ccc(C(=O)N/C(N)=N/c2nc3ccccc3o2)cc1,.,-,-
Cc1cccc(CSc2ncc(Cl)c(C(=O)Nc3sc4c(c3C#N)CCCC4)n2)c1,-,-,-
Cc1ccc(C(=O)CCC(=O)OCC(=O)Nc2ccccc2SCC#N)cc1,13µM,.,-
COc1ccc(Nc2nc3cc(C)ccc3cc2C#N)c(OC)c1,?,-,?
CCN1C(=O)/C(=C\N2CCN(C(=O)c3ccco3)CC2)SC1=S,-,-,-
CCC(=O)Nc1ccc2nc3c(=O)n(C)c(=O)n(C)c3nc2c1,-,-,-
CCn1nc(C)c2c(-c3ccccc3)cc(=O)n(C(C)C(=O)Nc3cccc(F)c3)c21 (stereo not given),-,-,-
O=[N+]([O-])c1ccccc1S(=O)(=O)Nc1cccc(-c2ccc(N3CCOCC3)nn2)c1,-,.,-
Nc1c(C(=O)N/N=C/c2ccccc2Cl)oc2nc(-c3ccccc3)cc(-c3ccco3)c12,7.1µM,-,?
Fc1ccc(/C=C/c2ccc3ccccc3n2)cc1,.,.,-
CN1CCN(C2=CC3=CC(=C(C#N)C#N)CCC3CC2)CC1 (stereo not given),-,?,-
SMILES,Vif-A3F inh,Epigenetic derep,Vif-A3G inh
Nc1c(C(=O)c2ccc(Cl)cc2)sc2nsc(SCCN3CCOCC3)c12,?,20µM,?
C=CCN1C(=O)/C(=C2/Sc3ccc(OC)cc3N2C)SC1=Nc1cccc(O)c1,11.2µM,10µM,11.2µM
CCc1cnc2ccccc2c1/C=C/c1ccc(N(C)C)cc1,.,.,-
COc1ccc(CNC(=O)CSc2ncc3c(n2)-c2ccc(Cl)cc2N(Cc2ccccc2)S3(=O)=O)cc1,-,16µM,-
COc1cc(/C=C2/CC/C(=C/c3ccc(O)c(OC)c3)C2=O)ccc1O,?,25µM,?
C/C(=N/NC(N)=S)c1ccc(Br)s1,11.2µM,?,-
COc1ccc(/C=C/C(=O)Nc2ccc3nc(N4CCC(C)CC4)cc(C)c3c2)cc1,-,22.4µM,-
CCN(CC)/[N+]([O-])=N/OCOC(=O)C(C)c1ccc2cc(OC(C)=O)ccc2c1 (stereo not given),.,.,-
COC(=O)c1[nH]c2c(c1C(=O)OC)CCc1ccccc1-2,8.9µM,.,-
Cc1ccc2nc3sc(C(=O)Nc4ccc(F)cc4)cc3cc2c1,-,-,-
O=[N+]([O-])c1ccccc1S(=O)(=O)Nc1ccc(-c2ccc(N3CCOCC3)nn2)cc1,12.6µM,.,-
CC1=C(c2ccc(C(C)C)cc2)S(=O)(=O)N=C1N1CCC(C(=O)NCc2ccccc2)CC1,.,-,.
Oc1c(C(Nc2cccnc2)c2ccccc2F)ccc2cccnc12 (stereo not given),.,.,-
Cc1cc(C(=O)CSc2cccc[n+]2[O-])c(C)n1-c1ccc(Br)cc1,.,-,.
CC(C)(C)CC(C)(C)N=C1Nc2cc(Cl)c(Cl)cc2N[C@]12C[C@H]1CCCC(=O)N3CC[C@@H](C2)[C@@H]13,.,.,-
Cc1cc(Br)ccc1NC(=O)C1CCCN(S(=O)(=O)c2cccc3nonc23)C1 (stereo not given),?,?,-
COc1cccc(N2CCN(Cc3nc4ccccc4c(=O)[nH]3)CC2)c1,-,-,-
